Laboratory results as given in PubChem BioAssay (EPA / NIEHS).
The source made the active and inactive calls. How the source made its calls: active means hit-call score of the fitted dose curve at least 0.9, where 1 is the maximum; inactive means score below 0.9.

Columns and labels:
[1] = read-out: Cyclin Dependent Kinase Inhibitor 1A (CDKN1A), CDKN1A (gene 1026); assay: LTEA_HepaRG_CDKN1A: Life Technologies and Expression Analysis (LTEA) Assay for Cyclin Dependent Kinase Inhibitor 1A (CDKN1A) using HepaRG (AID 2283450); settings: mRNA level, 48 h; actives raise or lower the signal
How it was run: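 Gain or loss of CDKN1A transcript is scored by bidirectional fitting against 0.5% DMSO vehicle. Human HepaRG cultures receive chemicals for 48 h across an 8-point series peaking at 100 uM; expression comes from qRT-PCR.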

[2] = read-out: Cyclin D1 (CCND1), CCND1 (gene 595); assay: LTEA_HepaRG_CCND1: Life Technologies and Expression Analysis (LTEA) Assay for Cyclin D1 (CCND1) using HepaRG (AID 2283451); settings: mRNA level, 48 h; actives raise or lower the signal
How it was run: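 Expression change is measured by qRT-PCR in HepaRG cells after 48 h treatment across eight concentrations topping at 100 uM, with duplicate wells and DMSO (0.5%) serving as baseline for bidirectional fitting.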

[3] = read-out: catalase (CAT), CAT (gene 847); assay: LTEA_HepaRG_CAT: Life Technologies and Expression Analysis (LTEA) Assay for catalase (CAT) using HepaRG (AID 2283452); settings: mRNA level, 48 h; actives raise or lower the signal
How it was run: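 HepaRG cells in serum-free induction medium, 0.5% DMSO vehicle, exposed 48 h in duplicate over 8 half-log concentrations from 100 uM. CAT mRNA measured by qRT-PCR, normalized to ACTB, GAPDH, POLR2A; bidirectional fit versus DMSO.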

[4] = read-out: flavin-containing dimethylaniline monooxygenases 3 (FMO3), FMO3 (gene 2328); assay: LTEA_HepaRG_FMO3: Life Technologies and Expression Analysis (LTEA) Assay for flavin-containing dimethylaniline monooxygenases 3 (FMO3) using HepaRG (AID 2283453); settings: mRNA level, 48 h; actives raise or lower the signal
How it was run: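 HepaRG, 48 h exposure, 8-pt half-log series from 100 uM, 0.5% DMSO vehicle, duplicates; FMO3 transcript by Fluidigm TaqMan qRT-PCR, housekeeping-normalized; gain/loss fit vs DMSO.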

[5] = read-out: Cytochrome P450 (CYP1A1), CYP1A1 (gene 1543); assay: LTEA_HepaRG_CYP1A1: Life Technologies and Expression Analysis (LTEA) Assay for Cytochrome P450 (CYP1A1) using HepaRG (AID 2283454); settings: mRNA level, 48 h; actives raise or lower the signal
How it was run: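 Using HepaRG cultures with 0.5% DMSO as vehicle, eight-concentration exposures (max 100 uM) lasted 48 h. Transcript levels were measured by TaqMan qRT-PCR and normalized to ACTB, GAPDH and POLR2A.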

[6] = read-out: CFLAR gene, CFLAR (gene 8837); assay: LTEA_HepaRG_CFLAR: Life Technologies and Expression Analysis (LTEA) Assay for CFLAR gene using HepaRG (AID 2283455); settings: mRNA level, 48 h; actives raise or lower the signal
How it was run: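 Differentiated HepaRG cells in serum-free induction medium were exposed 48 h in duplicate to eight half-log concentrations up to 100 uM in 0.5% DMSO; mRNA measured by TaqMan qRT-PCR, normalized to ACTB, GAPDH, POLR2A; bidirectional fitting versus DMSO.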

[7] = read-out: growth arrest and DNA damage 45 (GADD45A), GADD45A (gene 1647); assay: LTEA_HepaRG_GADD45A: Life Technologies and Expression Analysis (LTEA) Assay for growth arrest and DNA damage 45 (GADD45A) using HepaRG (AID 2283458); settings: mRNA level, 48 h; actives raise or lower the signal
How it was run: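 Human HepaRG liver cells are treated in duplicate for 48 h with chemicals in 0.5% DMSO, highest concentration 100 uM. Expression is read by qRT-PCR and analyzed in both directions against vehicle.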

[8] = read-out: ABC Transporter (ABCB1), ABCB1 (gene 5243); assay: LTEA_HepaRG_ABCB1: Life Technologies and Expression Analysis (LTEA) Assay for ABC Transporter (ABCB1) using HepaRG (AID 2283460); settings: mRNA level, 48 h; actives raise or lower the signal
How it was run: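 HepaRG cells exposed in duplicate for 48 h in serum-free induction medium to eight half-log concentrations up to 100 uM in 0.5% DMSO. ABCB1 mRNA quantified by qRT-PCR, normalised to ACTB, GAPDH and POLR2A; fitted bidirectionally versus DMSO.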

[9] = read-out: growth arrest and DNA damage 45 (GADD45B), GADD45B (gene 4616); assay: LTEA_HepaRG_GADD45B: Life Technologies and Expression Analysis (LTEA) Assay for growth arrest and DNA damage 45 (GADD45B) using HepaRG (AID 2283461); settings: mRNA level, 48 h; actives raise or lower the signal
How it was run: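 Human HepaRG monolayers receive chemicals for 48 h at eight half-log concentrations, highest 100 uM, in 0.5% DMSO. Expression is measured by TaqMan qRT-PCR and normalized to ACTB, GAPDH and POLR2A.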

[10] = read-out: ABC Transporter (ABCC3), ABCC3 (gene 8714); assay: LTEA_HepaRG_ABCC3: Life Technologies and Expression Analysis (LTEA) Assay for ABC Transporter (ABCC3) using HepaRG (AID 2283462); settings: mRNA level, 48 h; actives raise or lower the signal
How it was run: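 Transcriptional change of ABCC3 in HepaRG after 48 h treatment, determined by qRT-PCR normalized to endogenous controls. Concentrations spanned eight half-log steps to 100 uM in 0.5% DMSO.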

[11] = read-out: ABC Transporter (ABCB11), ABCB11 (gene 8647); assay: LTEA_HepaRG_ABCB11: Life Technologies and Expression Analysis (LTEA) Assay for ABC Transporter (ABCB11) using HepaRG (AID 2283463); settings: mRNA level, 48 h; actives raise or lower the signal
How it was run: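 Differentiated human HepaRG cells in serum-free induction medium, dosed in duplicate for 48 h. Eight-point half-log series from 100 uM in 0.5% DMSO; ABCB11 mRNA by qRT-PCR, normalized to ACTB, GAPDH, POLR2A, fitted bidirectionally versus DMSO.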

[12] = read-out: Broad substrate specificity ATP-binding cassette transporter ABCG2 (Homo sapiens) (UniProt Q9UNQ0); assay: LTEA_HepaRG_ABCG2: Life Technologies and Expression Analysis (LTEA) Assay for ABC Transporter (ABCG2) using HepaRG (AID 2283465); settings: mRNA level, 48 h; actives raise or lower the signal
How it was run: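 Differentiated HepaRG cells were exposed for 48 h in serum-free induction medium to 8 half-log concentrations, top 100 uM, in 0.5% DMSO. ABCG2 mRNA was measured by qRT-PCR, normalized to ACTB, GAPDH and POLR2A, with bidirectional fitting versus DMSO.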

[13] = read-out: ATP-citrate lyase (ACLY), ACLY (gene 47); assay: LTEA_HepaRG_ACLY: Life Technologies and Expression Analysis (LTEA) Assay for ATP-citrate lyase (ACLY) using HepaRG (AID 2283466); settings: mRNA level, 48 h; actives raise or lower the signal
How it was run: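 Differentiated HepaRG cells exposed 48 h in serum-free induction medium to eight half-log concentrations up to 100 uM in 0.5% DMSO, duplicates. Transcript measured by Fluidigm TaqMan qRT-PCR, normalized to ACTB, GAPDH, POLR2A; bidirectional fit versus DMSO.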

[14] = read-out: Alkaline Phosphatase, Placental (ALPP) gene, ALPP (gene 250); assay: LTEA_HepaRG_ALPP: Life Technologies and Expression Analysis (LTEA) Assay for Alkaline Phosphatase, Placental (ALPP) gene using HepaRG (AID 2283468); settings: mRNA level, 48 h; actives raise or lower the signal
How it was run: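 Using human liver HepaRG cells, chemicals are tested in duplicate over 48 h at half-log concentrations topping at 100 uM; phenobarbital 1 mM serves as induction control. ALPP mRNA change by qRT-PCR, bidirectional fit against vehicle.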

[15] = read-out: Cyclin D2 (CCND2), CCND2 (gene 894); assay: LTEA_HepaRG_CCND2: Life Technologies and Expression Analysis (LTEA) Assay for Cyclin D2 (CCND2) using HepaRG (AID 2283449); settings: mRNA level, 48 h; actives raise or lower the signal;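 further: CCND2 transcript measured by TaqMan qRT-PCR and normalised to three housekeeping genes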
How it was run: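 Chemicals in 0.5% DMSO, eight half-log concentrations from 100 uM top, were applied in duplicate for 48 h to human HepaRG cells in serum-free induction medium. CCND2 mRNA by TaqMan qRT-PCR, normalised to ACTB/GAPDH/POLR2A; bidirectional fit versus DMSO.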

[16] = CEETOX_H295R_TESTO: CeeTox H295R High-throughput Steroidogenesis Assay for Testosterone (TESTO) (AID 2283457); settings: actives raise or lower the signal;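 on AC50: cells exposed to chemicals for 48 h before medium collection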
How it was run: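 Steroidogenesis in H295R cells following OECD 456 with minor changes; 48 h exposure. Medium testosterone by HPLC-MS/MS, DMSO as baseline, with MTT viability run in parallel.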

Measured: AC50

Broad substrate specificity ATP-binding cassette transporter ABCG2 (Homo sapiens), sequence (Q9UNQ0 whole entry, looked up): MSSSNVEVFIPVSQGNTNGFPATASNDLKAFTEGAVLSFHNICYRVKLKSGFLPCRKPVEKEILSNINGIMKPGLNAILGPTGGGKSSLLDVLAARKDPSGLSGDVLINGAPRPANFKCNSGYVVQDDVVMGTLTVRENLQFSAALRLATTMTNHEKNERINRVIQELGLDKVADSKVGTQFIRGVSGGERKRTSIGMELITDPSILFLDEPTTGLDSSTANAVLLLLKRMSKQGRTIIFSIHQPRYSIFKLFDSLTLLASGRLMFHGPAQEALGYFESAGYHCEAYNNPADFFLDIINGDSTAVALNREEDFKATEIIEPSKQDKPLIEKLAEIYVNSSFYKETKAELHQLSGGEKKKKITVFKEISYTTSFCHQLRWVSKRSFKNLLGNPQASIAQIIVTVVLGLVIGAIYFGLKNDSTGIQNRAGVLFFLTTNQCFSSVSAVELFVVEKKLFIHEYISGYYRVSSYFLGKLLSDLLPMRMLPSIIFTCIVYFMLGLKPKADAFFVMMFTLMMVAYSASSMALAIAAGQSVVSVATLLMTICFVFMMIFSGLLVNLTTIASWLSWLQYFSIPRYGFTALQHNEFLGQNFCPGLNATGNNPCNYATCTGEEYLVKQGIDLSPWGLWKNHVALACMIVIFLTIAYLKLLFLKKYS

CCCCCCCc1ccc(O)cc1
not listed: [15] | [16]
inactive: all other assays above

CCOc1ccc(C(C)(C)COCc2cccc(Oc3ccccc3)c2)cc1
active: [5] 41 µM | [8] 8.69 µM | [12] 2.64 µM
not listed: [15] | [16]
inactive: all other assays above

CCOP(=S)(OCC)SCSCC
active: [5] 66.7 µM
not listed: [15] | [16]
inactive: all other assays above

CCCCN(CCCC)N=O
not listed: [16]
inactive: all other assays above

COCCOCCO
not listed: [15] | [16]
inactive: all other assays above

COP(N)(=S)OC
inactive: [16]

CCCN(CCC)c1c([N+](=O)[O-])cc(C(C)C)cc1[N+](=O)[O-]
active: [5] 24.5 µM | [7] 0.234 µM | [8] 50 µM | [10] 0.246 µM | [12] 18.1 µM | [13] 0.129 µM
not listed: [16]
inactive: all other assays above

OCC1CO1 (stereo not drawn)
not listed: [16]
inactive: all other assays above

CCC(C)(C)c1ccc(O)cc1
not listed: [16]
inactive: all other assays above

CCN(CC)c1ccccc1
active: [5] 50 µM
not listed: [16]
inactive: all other assays above

CC(=O)c1ccc(-c2ccccc2)cc1
active: [16] 19.1 µM

CC(Cl)(Cl)C(=O)O
not listed: [16]
inactive: all other assays above

c1ccc(OP(Oc2ccccc2)Oc2ccccc2)cc1
active: [5] 77.3 µM
not listed: [16]
inactive: all other assays above
